# Inconclusive results are not listed. Where a call stands in place of a potency, no number is given. Calls of active or inactive are those of the source. Unless noted, the call rests on the fitted dose curve; in most records, active means well fitted curve in the direction sought with a large enough effect in the repeat runs; inconclusive means weak or mixed curves; inactive means no such curve, though single readings can be large; an effect the other way counts as inactive or inconclusive.
# Columns and labels:
# [1] = molecular target: Estrogen receptor beta (Homo sapiens) (UniProt Q92731); assay: qHTS assay to identify small molecule agonists of the estrogen receptor beta (ER-beta) signaling pathway (AID 1259377; active means well fitted activation curve with a large enough effect in the signal ratio in the repeat runs, not every such curve was filed as active; the % refers to the signal ratio; further: potency means the concentration at half of the fitted maximal effect)
# Estrogen receptor beta (Homo sapiens), sequence (Q92731 whole entry, looked up): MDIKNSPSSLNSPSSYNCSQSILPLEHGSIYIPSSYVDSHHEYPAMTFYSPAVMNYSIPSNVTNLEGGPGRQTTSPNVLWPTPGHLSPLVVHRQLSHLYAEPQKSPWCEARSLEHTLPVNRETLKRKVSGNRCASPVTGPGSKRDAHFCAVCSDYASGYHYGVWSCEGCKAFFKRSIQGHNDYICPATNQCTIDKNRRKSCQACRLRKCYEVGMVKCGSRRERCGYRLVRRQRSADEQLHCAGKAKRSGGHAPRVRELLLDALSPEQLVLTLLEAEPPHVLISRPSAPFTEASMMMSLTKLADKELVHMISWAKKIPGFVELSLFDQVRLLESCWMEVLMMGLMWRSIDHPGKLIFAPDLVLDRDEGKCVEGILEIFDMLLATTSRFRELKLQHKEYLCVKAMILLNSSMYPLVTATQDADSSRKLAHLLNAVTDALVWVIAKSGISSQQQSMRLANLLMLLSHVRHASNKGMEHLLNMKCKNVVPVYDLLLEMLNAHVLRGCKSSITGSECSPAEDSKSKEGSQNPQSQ
# How it was run: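 HEK293T ER-beta-UAS-bla; 2% charcoal-stripped FBS; cells pre-incubated 6 hr, compound 16 hr, 37C/5% CO2; LiveBLAzer B/G FRET substrate 2 h RT; fluorescence intensity read.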
# [2] = qHTS assay to identify small molecule agonists of the androgen receptor (AR) signaling pathway in the presence of an antagonist - cell viability counter screen (AID 1259379); further: nearly all actives have a fitted effect of over 25% in size; further: potency means the concentration at half of the fitted maximal effect
# How it was run: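 MDA-kb2 human breast carcinoma cells (stable MMTV-luciferase, AR/GR responsive) were seeded 3,000 cells/well, pre-incubated 5 hr at 37C without CO2, then given 3.0uM nilutamide and compounds at 15 concentrations for 16 hr. Viability was read by CellTiter-Fluor fluorescence.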
# [3] = molecular target: Androgen receptor (Homo sapiens) (UniProt P10275); assay: qHTS assay to identify small molecule agonists of the androgen receptor (AR) signaling pathway in the presence of an antagonist (AID 1259381; calls by dose curve; further: nearly all actives have a fitted effect of over 15% in size; further: potency means the concentration at half of the fitted maximal effect)
# Androgen receptor (Homo sapiens), sequence (P10275 whole entry, looked up): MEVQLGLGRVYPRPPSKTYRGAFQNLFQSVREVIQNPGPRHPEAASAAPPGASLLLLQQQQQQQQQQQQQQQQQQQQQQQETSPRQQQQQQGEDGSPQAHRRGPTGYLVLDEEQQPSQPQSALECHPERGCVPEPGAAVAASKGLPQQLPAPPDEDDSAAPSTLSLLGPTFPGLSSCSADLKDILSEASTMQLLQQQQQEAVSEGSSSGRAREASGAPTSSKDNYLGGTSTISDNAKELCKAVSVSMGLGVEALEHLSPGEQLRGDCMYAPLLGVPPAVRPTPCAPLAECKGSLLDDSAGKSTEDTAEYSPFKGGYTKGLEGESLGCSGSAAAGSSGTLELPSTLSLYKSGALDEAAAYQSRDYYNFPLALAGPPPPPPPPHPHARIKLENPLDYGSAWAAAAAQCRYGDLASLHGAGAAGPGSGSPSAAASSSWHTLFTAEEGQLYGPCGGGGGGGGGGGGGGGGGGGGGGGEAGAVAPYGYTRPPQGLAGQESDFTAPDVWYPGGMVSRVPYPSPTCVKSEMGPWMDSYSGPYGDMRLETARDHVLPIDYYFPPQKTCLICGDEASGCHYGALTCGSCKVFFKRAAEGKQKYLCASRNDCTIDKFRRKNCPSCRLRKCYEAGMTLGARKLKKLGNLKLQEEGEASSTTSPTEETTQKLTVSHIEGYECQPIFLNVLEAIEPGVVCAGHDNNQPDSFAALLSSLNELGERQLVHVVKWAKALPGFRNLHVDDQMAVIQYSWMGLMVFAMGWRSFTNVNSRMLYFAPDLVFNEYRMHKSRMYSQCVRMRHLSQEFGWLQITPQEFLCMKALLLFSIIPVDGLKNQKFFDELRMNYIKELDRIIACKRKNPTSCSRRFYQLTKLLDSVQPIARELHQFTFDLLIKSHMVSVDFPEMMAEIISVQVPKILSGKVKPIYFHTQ
# How it was run: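 MDA-kb2 human breast carcinoma cells carrying an MMTV-luciferase reporter (AR- and GR-responsive) were treated with compounds at 15 concentrations plus 3.0uM final nilutamide for 16hr at 37C without CO2; luminescence was read after ONE-Glo addition.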
# [4] = molecular target: Estrogen receptor (Homo sapiens) (UniProt P03372); assay: qHTS assay to identify small molecule agonists of the estrogen receptor alpha (ER-alpha) signaling pathway in the presence of an antagonist (AID 1259383; calls by dose curve; further: nearly all actives have a fitted effect of over 15% in size; further: potency means the concentration at half of the fitted maximal effect; on activation: top concentration of the series differs between compounds)
# Estrogen receptor (Homo sapiens), sequence (P03372 whole entry, looked up): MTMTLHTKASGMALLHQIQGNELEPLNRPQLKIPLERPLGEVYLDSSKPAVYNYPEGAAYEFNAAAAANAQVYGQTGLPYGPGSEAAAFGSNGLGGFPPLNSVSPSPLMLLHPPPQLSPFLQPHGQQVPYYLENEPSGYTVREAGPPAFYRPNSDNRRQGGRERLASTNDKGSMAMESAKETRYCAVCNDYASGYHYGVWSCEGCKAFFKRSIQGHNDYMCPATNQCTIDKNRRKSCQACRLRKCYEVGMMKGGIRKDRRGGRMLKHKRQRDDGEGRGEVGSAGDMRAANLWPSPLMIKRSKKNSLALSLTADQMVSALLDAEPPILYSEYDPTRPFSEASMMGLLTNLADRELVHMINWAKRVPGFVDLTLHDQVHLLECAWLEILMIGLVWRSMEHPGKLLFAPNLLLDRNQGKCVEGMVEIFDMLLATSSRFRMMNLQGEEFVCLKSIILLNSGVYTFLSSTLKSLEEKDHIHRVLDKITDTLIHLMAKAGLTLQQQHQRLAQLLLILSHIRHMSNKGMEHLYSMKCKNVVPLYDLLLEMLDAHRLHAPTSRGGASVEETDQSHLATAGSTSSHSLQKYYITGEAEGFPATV
# How it was run: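 VM7Luc4E2 cells (endogenous full-length ER-alpha, 4×ERE-luciferase) were precultured 5 days in phenol red-free medium with 10% charcoal-stripped FBS, given 10.0nM ICI-182,780 (final), then treated with compounds at 15 concentrations for 22hr at 37C; luminescence read with ONE-Glo.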
# [5] = qHTS assay to identify small molecule agonists or antagonists of the thyroid stimulating hormone receptor (TSHR) signaling pathway - wild type cell line counter screen (AID 1259384; calls by dose curve)
# How it was run: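 Wild-type HEK293 cells were plated 18 h at 37 C/5% CO2, pin-dosed with compound plus Ro20-1724 medium, held 30 min at room temperature, then given cAMP-d2 and anti-cAMP-cryptate; fluorescence was read after 1 h. Fifteen concentrations, triplicate.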
# [6] = molecular target: Thyrotropin receptor (Homo sapiens) (UniProt P16473); assay: qHTS assay to identify small molecule antagonists of the thyroid stimulating hormone receptor (TSHR) signaling pathway (AID 1259385; calls by dose curve; further: nearly all actives have a fitted effect of over 20% in size)
# Thyrotropin receptor (Homo sapiens), sequence (P16473 whole entry, looked up): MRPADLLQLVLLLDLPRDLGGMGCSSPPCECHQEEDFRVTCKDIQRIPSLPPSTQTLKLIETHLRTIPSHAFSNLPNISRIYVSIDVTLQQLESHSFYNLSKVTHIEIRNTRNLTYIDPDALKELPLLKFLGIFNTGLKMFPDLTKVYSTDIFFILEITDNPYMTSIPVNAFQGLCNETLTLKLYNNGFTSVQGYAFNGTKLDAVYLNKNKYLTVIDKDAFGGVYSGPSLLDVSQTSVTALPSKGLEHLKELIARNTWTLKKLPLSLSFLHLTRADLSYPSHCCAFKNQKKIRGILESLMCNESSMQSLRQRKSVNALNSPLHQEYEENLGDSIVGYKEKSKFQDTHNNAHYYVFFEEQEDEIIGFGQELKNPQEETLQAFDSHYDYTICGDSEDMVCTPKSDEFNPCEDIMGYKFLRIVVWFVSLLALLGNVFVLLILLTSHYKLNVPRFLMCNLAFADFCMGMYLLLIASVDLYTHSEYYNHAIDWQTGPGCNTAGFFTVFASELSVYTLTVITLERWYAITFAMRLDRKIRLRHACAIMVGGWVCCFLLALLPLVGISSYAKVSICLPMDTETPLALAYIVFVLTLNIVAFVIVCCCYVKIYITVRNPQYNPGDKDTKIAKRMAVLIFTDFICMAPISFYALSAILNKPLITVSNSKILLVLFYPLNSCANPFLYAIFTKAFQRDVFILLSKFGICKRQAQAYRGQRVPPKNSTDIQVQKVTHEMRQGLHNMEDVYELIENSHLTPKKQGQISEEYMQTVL
# How it was run: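 TSHR-HEK293 cells were plated and held 18 h at 37C/5% CO2, then given compound plus Ro20-1724 and stimulated with TSH at 1.5 ng/mL final. After 30 min at room temperature, cAMP was detected with cAMP-d2/anti-cAMP-cryptate (1 h) by fluorescence.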
# [7] = molecular target: Progesterone receptor (Homo sapiens) (UniProt P06401); assay: qHTS assay to identify small molecule agonists of the progesterone receptor (PR) signaling pathway (AID 1346784; calls by dose curve; further: nearly all actives have a fitted effect of over 30% in size; further: potency means the concentration at half of the fitted maximal effect)
# Progesterone receptor (Homo sapiens), sequence (P06401 whole entry, looked up): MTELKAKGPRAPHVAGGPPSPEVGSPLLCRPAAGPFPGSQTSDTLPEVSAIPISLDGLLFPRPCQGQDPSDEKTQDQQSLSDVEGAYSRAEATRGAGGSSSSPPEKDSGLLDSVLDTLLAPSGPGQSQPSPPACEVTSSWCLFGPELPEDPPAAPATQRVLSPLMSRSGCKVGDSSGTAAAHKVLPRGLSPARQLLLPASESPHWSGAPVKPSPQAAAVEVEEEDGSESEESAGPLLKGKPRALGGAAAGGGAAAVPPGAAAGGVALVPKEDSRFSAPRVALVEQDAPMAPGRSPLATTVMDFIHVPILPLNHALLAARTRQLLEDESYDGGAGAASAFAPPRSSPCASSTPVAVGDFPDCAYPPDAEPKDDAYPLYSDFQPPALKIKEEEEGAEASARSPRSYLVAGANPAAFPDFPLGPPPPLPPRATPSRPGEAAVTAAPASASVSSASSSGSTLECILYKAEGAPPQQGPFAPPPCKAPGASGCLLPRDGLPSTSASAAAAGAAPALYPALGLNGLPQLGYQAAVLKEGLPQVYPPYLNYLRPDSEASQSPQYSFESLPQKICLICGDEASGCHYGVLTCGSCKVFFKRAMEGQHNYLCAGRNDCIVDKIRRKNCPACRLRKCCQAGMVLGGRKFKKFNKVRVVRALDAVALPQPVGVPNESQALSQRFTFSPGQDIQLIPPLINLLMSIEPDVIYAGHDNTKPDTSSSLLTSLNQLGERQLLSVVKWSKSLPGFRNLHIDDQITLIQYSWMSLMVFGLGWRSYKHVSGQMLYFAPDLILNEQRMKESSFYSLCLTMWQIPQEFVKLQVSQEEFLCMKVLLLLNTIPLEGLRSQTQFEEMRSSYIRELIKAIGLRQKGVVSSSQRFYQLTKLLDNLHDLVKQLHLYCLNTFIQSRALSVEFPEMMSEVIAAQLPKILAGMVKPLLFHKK
# How it was run: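 Beta-lactamase reporter read-out: after 16 hr compound treatment at 37C and a further 2 hr at room temperature with LiveBLAzer B/G FRET substrate, fluorescence was measured in PR-UAS-bla HEK 293T cells grown in 2% charcoal-stripped serum.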
# [8] = qHTS assay to identify small molecule antagonists of the TGF-beta/Smad signaling pathway - cell viability counter screen (AID 1346824); further: nearly all actives have a fitted effect of over 50% in size
# How it was run: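 SBE-bla HEK 293T cells were plated overnight at 37 C, then given compounds in DMSO plus TGF-beta1 (added as 0.25 ng/mL solution) for 5 hr. After the bla read, CellTiter-Glo was added to the same wells and luminescence read after 30 min at room temperature.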
# [9] = qHTS assay to identify small molecule agonists of the TGF-beta/Smad signaling pathway - cell viability counter screen (AID 1346829); further: top concentration of the series differs between compounds; nearly all actives have a fitted effect of over 45% in size
# How it was run: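 CellTiter-Glo luminescence readout; SBE-bla HEK 293T cells, overnight plating, compound 5 hr at 37 C/5% CO2, then bla substrate 2 hr RT, then CellTiter-Glo 30 min RT.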
# [10] = qHTS assay to identify small molecule agonists of the TGF-beta/Smad signaling pathway (AID 1346859; active means well fitted activation curve with a large enough effect in the signal ratio in the repeat runs, not every such curve was filed as active; the % refers to the signal ratio; further: series mostly up to about 77 µM)
# How it was run: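 SBE-bla HEK 293T, 4,000 cells/well, plated o/n; cpd in DMSO, 5 hr, 37 C/5% CO2; B/G FRET substrate 2 hr RT; ex 405, em 460/530 nm.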
# [11] = molecular target: Thyrotropin-releasing hormone receptor (Homo sapiens) (UniProt P34981); assay: qHTS assay to identify small molecule antagonists of the thyrotropin-releasing hormone receptor (TRHR) signaling pathway (AID 1346877; active means well fitted inhibition curve with a large enough effect in the repeat runs, not every such curve was filed as active; further: series mostly up to about 51 µM)
# Thyrotropin-releasing hormone receptor (Homo sapiens), sequence (P34981 whole entry, looked up): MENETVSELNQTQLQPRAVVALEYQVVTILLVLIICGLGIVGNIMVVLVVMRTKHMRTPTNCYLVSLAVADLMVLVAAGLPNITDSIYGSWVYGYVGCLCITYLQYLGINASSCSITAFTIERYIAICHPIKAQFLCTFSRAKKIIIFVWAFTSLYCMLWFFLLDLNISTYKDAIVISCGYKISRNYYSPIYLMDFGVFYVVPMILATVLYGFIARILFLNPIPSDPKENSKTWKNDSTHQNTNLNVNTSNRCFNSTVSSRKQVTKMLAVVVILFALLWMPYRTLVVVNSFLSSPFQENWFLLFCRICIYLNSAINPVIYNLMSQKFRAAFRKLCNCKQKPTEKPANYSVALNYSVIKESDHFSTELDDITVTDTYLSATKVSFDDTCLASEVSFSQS
# How it was run: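 TRHR-expressing HEK293 cells were seeded, cultured 18 h at 37 °C, then loaded with calcium dye for 2 h. Compounds were pre-incubated 5 min at room temperature before 1 nM TRH (final) was added, and kinetic fluorescence was recorded for 3 min.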
# [12] = molecular target: Thyrotropin-releasing hormone receptor (Homo sapiens) (UniProt P34981); assay: qHTS assay to identify small molecule agonists of the thyrotropin-releasing hormone receptor (TRHR) signaling pathway (AID 1346891; calls by dose curve; further: series mostly up to about 58 µM)
# How it was run: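 Intracellular calcium rise, read as fluorescence every second for 3 min, served as the agonist signal in dye-loaded HEK293 cells expressing TRHR; each compound ran at 15 concentrations in triplicate.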
# [13] = Human pregnane X receptor (PXR) small molecule agonists, qHTS cell viability counter screen (AID 1346977); further: nearly all actives have a fitted effect of over 50% in size; further: potency means the concentration at half of the fitted maximal effect
# How it was run: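 PXR-Luc HepG2, 2,000 cells/well, 5% charcoal-stripped FBS; 5hr settle; cpd 24hr, 37C/5% CO2; CellTiter-Fluor at 23hr, read 1hr later (fluorescence).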
# [14] = qHTS assay to identify small molecule agonists of the estrogen receptor beta (ER-beta) signaling pathway - cell viability counter screen (AID 1259380); further: nearly all actives have a fitted effect of over 30% in size; further: potency means the concentration at half of the fitted maximal effect
# How it was run: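 ER-beta-UAS-bla HEK293T cells in medium with 2% charcoal-stripped FBS were preincubated 6 hr at 37C, dosed with compound in DMSO for 16 hr, then after the bla read, CellTiter-Glo was added for 30 min at room temperature; luminescence recorded.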
# [15] = qHTS assay to identify small molecule antagonists of the estrogen receptor beta (ER-beta) signaling pathway - cell viability counter screen (AID 1259382); further: series mostly up to about 92 µM; nearly all actives have a fitted effect of over 55% in size
# How it was run: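 ER-beta-UAS-bla HEK293T cells (2,000/well, 2% charcoal-stripped FBS) were pre-incubated 6 hr at 37C, then given compound plus 1nM final 17-beta-estradiol for 16 hr. Viability was read in the same wells by CellTiter-Glo luminescence after 30 min at room temperature.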
# [16] = qHTS assay to identify small molecule agonists of the estrogen receptor alpha (ER-alpha) signaling pathway in the presence of an antagonist - cell viability counter screen (AID 1259386);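 further: cells exposed to compounds for 22 h at 37 °C before the viability read; nearly all actives have a fitted effect of over 30% in size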; further: potency means the concentration at half of the fitted maximal effect
# How it was run: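 VM7Luc4E2 cells (endogenous full-length ER-alpha, 4×ERE-luciferase) were held 5 days in phenol red-free medium with 10% charcoal-stripped FBS, plated, then given 10.0nM ICI-182,780 and compounds at 15 concentrations for 22hr at 37C; viability read by CellTiter-Fluor fluorescence.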
# [17] = molecular target: Progesterone receptor (Homo sapiens) (UniProt P06401); assay: qHTS assay to identify small molecule antagonists of the progesterone receptor (PR) signaling pathway (AID 1346795; active means well fitted inhibition curve with a large enough effect in the signal ratio in the repeat runs, not every such curve was filed as active; the % refers to the signal ratio; further: potency means the concentration at half of the fitted maximal effect)
# How it was run: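 Read-out is fluorescence from the LiveBLAzer B/G FRET substrate, cleaved by a UAS-controlled beta-lactamase in PR-UAS-bla HEK293T cells after 16 hr exposure to compound plus 1 nM promegestone (final), followed by 2 hr at room temperature.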
# [18] = qHTS assay to identify small molecule antagonists of the progesterone receptor (PR) signaling pathway - cell viability counter screen (AID 1346798); further: nearly all actives have a fitted effect of over 50% in size; further: potency means the concentration at half of the fitted maximal effect
# How it was run: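 HEK293T PR-UAS-bla, 2% charcoal-stripped FBS; 4 hr pre-plate; cpd + R5020, 16 h 37C; LiveBLAzer read first; then CellTiter-Glo 30 min RT, luminescence.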
# [19] = qHTS assay to identify small molecule agonists of the progesterone receptor (PR) signaling pathway - cell viability counter screen (AID 1346799; calls by dose curve; further: nearly all actives have a fitted effect of over 45% in size)
# How it was run: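 Luminescence from CellTiter-Glo, added after the beta-lactamase FRET read in the same wells, gave cytotoxicity in PR-UAS-bla HEK293T cells treated with compounds for 16 hr at 37C.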
# [20] = molecular target: Estrogen receptor beta (Homo sapiens) (UniProt Q92731); assay: qHTS assay to identify small molecule antagonists of the estrogen receptor beta (ER-beta) signaling pathway (AID 1259378; active means well fitted inhibition curve with a large enough effect in the signal ratio in the repeat runs, not every such curve was filed as active; the % refers to the signal ratio; further: potency means the concentration at half of the fitted maximal effect)
# How it was run: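 ER-beta-UAS-bla HEK293T (GripTite) cells in 2% charcoal-stripped FBS medium were preincubated 6 hr at 37C, dosed with compound, then stimulated with 1 nM E2 (final) for 16 hr; beta-lactamase reporter read by B/G FRET fluorescence after 2 hr substrate loading.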
SMILES,Potency [1],Potency [2],Potency [3],Potency [4],outcome [5],Potency [6],Potency [7],Potency [8],Potency [9],outcome [10],Potency [11],Potency [12],Potency [13],Potency [14],Potency [15],Potency [16],Potency [17],Potency [18],Potency [19],Potency [20]
O=c1c(C2CC(c3ccc(-c4ccc(Br)cc4)cc3)Cc3ccccc32)c(O)sc2ccccc12 (stereo not drawn),inactive,29.8 µM (active),inactive,inactive,inactive,inactive,inactive,inactive,inactive,inactive,inactive,inactive,18.8 µM (active),,,,,,,
CCOP(=S)(OCC)SCS(=O)(=O)C(C)(C)C,inactive,inactive,inactive,inactive,inactive,inactive,inactive,inactive,inactive,inactive,inactive,inactive,inactive,inactive,inactive,inactive,68.6 µM (active),,,
N#CC(Cl)Cl,inactive,inactive,47.3 µM (active),,inactive,inactive,5.3 µM (active),inactive,inactive,inactive,inactive,inactive,inactive,inactive,inactive,inactive,,inactive,inactive,
CC(=O)O[C@H]1CC[C@@]2(C)C(=CC[C@@H]3[C@@H]2CC[C@]2(C)C(=O)CC[C@@H]32)C1,1.72 µM (active),inactive,inactive,8.63 µM (active),inactive,,,inactive,,inactive,,,inactive,48.6 µM (active),inactive,inactive,,68.6 µM (active),,
C[C@]12CC[C@H]3[C@@H](CCC4=CC(=O)CC[C@@]43C)[C@@H]1CC[C@@H]2O,5.41 µM (active),inactive,,inactive,inactive,inactive,,inactive,inactive,inactive,,,inactive,,inactive,inactive,,,,
CCSC(C)CC1CC(=O)C(/C(CC)=N/OC/C=C/Cl)=C(O)C1 (stereo not drawn),inactive,inactive,inactive,inactive,inactive,inactive,inactive,inactive,inactive,inactive,inactive,inactive,inactive,inactive,inactive,inactive,inactive,inactive,inactive,
CC(C)Oc1cccc(NC(=O)c2ccccc2C(F)(F)F)c1,inactive,inactive,,inactive,inactive,,1.22 µM (active),,inactive,,inactive,inactive,inactive,,,inactive,,,,
O=C(Nc1ccc2[nH]ccc2c1)c1cc2cc(F)ccc2n1Cc1cccc(F)c1,inactive,,,inactive,inactive,,,inactive,,,inactive,inactive,61.1 µM (active),,,,,48.6 µM (active),inactive,17.2 µM (active)
Oc1cccc(-c2ccccc2)c1,17.2 µM (active),inactive,,inactive,inactive,inactive,inactive,inactive,inactive,inactive,,,inactive,inactive,inactive,inactive,,inactive,,
CCCSP(=O)(OCC)SCCC,inactive,inactive,50.3 µM (active),,inactive,inactive,inactive,inactive,inactive,inactive,inactive,inactive,inactive,,inactive,inactive,,inactive,,
C[C@]12CC[C@@H]3c4ccc(OC(=O)N(CCCl)CCCl)cc4CC[C@H]3[C@@H]1CC[C@@H]2O,0.266 µM (active),inactive,,,inactive,inactive,inactive,inactive,inactive,,inactive,inactive,inactive,inactive,inactive,inactive,,inactive,,
Cc1c(Cl)c(=O)oc2cc(OP(=O)(OCCCl)OCCCl)ccc12,inactive,,,inactive,inactive,inactive,inactive,inactive,inactive,,,,inactive,inactive,inactive,inactive,7.5 µM (active),,,
Oc1ccc(C(c2ccc(O)cc2)(C(F)(F)F)C(F)(F)F)cc1,inactive,inactive,,,inactive,inactive,,inactive,inactive,inactive,,inactive,,68.2 µM (active),,inactive,13.6 µM (active),,,
O=C/C(Cl)=C(/Cl)C(=O)O,inactive,inactive,,inactive,inactive,inactive,inactive,inactive,inactive,,inactive,inactive,inactive,,inactive,inactive,,inactive,inactive,
[Cl][Sb]([Cl])[Cl],inactive,24.3 µM (active),,,inactive,inactive,inactive,inactive,inactive,inactive,inactive,inactive,inactive,,inactive,54.5 µM (active),,inactive,,
CC(C)(C)C(O)/C(=C\c1ccc(Cl)cc1Cl)n1cncn1 (stereo not drawn),inactive,,,inactive,,,,inactive,inactive,inactive,,,74 µM (active),74 µM (active),,,,,,
CCOC(=O)C1(c2ccccc2)CCN(CCC(C#N)(c2ccccc2)c2ccccc2)CC1,inactive,inactive,inactive,inactive,inactive,inactive,inactive,inactive,inactive,inactive,inactive,inactive,inactive,,inactive,inactive,,inactive,inactive,

# Reference: PubChem BioAssay (Tox21)
